Assay outcomes deposited in PubChem BioAssay by National Center for Advancing Translational Sciences (NCATS).
LASV entry inh: inhibitors of Lassa virus binding or cell entry; hit rate 1.2% among 300,000; Lassa virus pseudotype entry inhibition, cell reporter; Potency, µM (doses to about 37.9 µM), for the others: at the top dose activity change, negative = inhibition, hits mostly inhibitors; calls by dose curve; tested in HEK293 cells; also: potency is read from the fitted curve at half-maximal effect; nearly all actives have a fitted effect of over 50% in size
HCMV inh: blocks human cytomegalovirus replication; hit rate 4.5% among 410,000; HFF cells, HCMV-luciferase reporter, 72 h; stronger effect = lower value; activity change, negative = inhibition, % at 57.5 µM; AID 1259415; in the data active = activity change below about -60%; inconclusive = no clear call, values can overlap the other calls; inactive = above about -39%
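HFF cells seeded 16 h at 37C, treated with compounds, infected with luciferase-reporter HCMV at MOI 1 PFU/cell; luciferase read at 72 h post infection, normalized to buffer-only and Salinomycin controls.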
HCV inhibitor: blocks hepatitis C virus; AID 651820; Huh7.5.1 HCVcc-Cre infection, luciferase reporter, 44 h; Potency, µM (highest dose often 41.8 µM), without a hit: at the top dose activity change, negative = inhibition, actives largely listed as inhibitors; hit rate 3.4% among 340,000; active = well fitted inhibition curve with a large enough effect; inconclusive = small, poorly fitted or top-dose-only effect, or another doubt; inactive = no such curve, though single readings can be large or run the other way; also: potency is read from the fitted curve at half-maximal effect
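Compounds are dispensed onto cells plated 4 h earlier at 1,000 per well, with HCVcc-Cre virus (about 0.5 moi) added next. Following 44 h of culture, luminescent signal is measured for 15 sec after 15 min with substrate at room temperature.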
FMDV inh: antivirals against foot and mouth disease virus. FMDV antiviral cell-based qHTS. Potency, µM (top dose mostly 57.9 µM), for the others: top-dose activity change, negative = inhibition, usual class: inhibitors. hit rate 1.2% among 410,000. AID 1159524; calls by dose curve; tested in HEK293T cells; also: read-out not given here; potency is read from the fitted curve at half-maximal effect; nearly all actives have a fitted effect of over 45% in size
MARV entry inh: Marburg virus entry inhibition; Marburg virus pseudotyped entry inhibition, cell reporter; Potency, µM (titrated, usually from 37.8 µM), for inactives: at the highest dose activity change, negative = inhibition, hits mostly inhibitors; hit rate 1.8% among 300,000; AID 540276; calls by dose curve; tested in HEK293 cells; also: potency is read from the fitted curve at half-maximal effect
* hit, by the source's call; ? = inconclusive; · = no result given; ! = not active in a repeat; [ ] = remark or other dose. Only some compounds are listed: those with a hit (about 7.9% of all), similar ones and a draw of the others. % is scaled to controls: 0 for no effect and ±100 for the full control effect.

SMILES	LASV entry inh	HCMV inh	HCV inhibitor	FMDV inh	MARV entry inh
CC(C)CC1C(=O)N(Cc2cn(CCC3OCCO3)nn2)CCS(=O)(=O)N1Cc1ccc(-c2ccc(F)cc2)cc1 (stereo not drawn)	-21%[46.1 µM]	-24	·	-6%	·
COCCNC(=O)CN1CCC(NC(=O)Nc2ccccc2)CC1	1%	19	7%	18%	0%
CN(C)S(=O)(=O)Oc1ccc(C(=O)Nc2cccc(C(F)(F)F)c2)cc1	·	-76*	11µM*	14µM*	·
Cc1ccc(C(=O)Nc2sc3c(c2C(=O)O)CCC(C)C3)o1 (stereo not drawn)	·	0	?	21%	·
Cc1ccc(C)c(S(=O)(=O)N2CCCC2CNC(=O)c2ccc([N+](=O)[O-])cc2)c1 (stereo not drawn)	?	-29	11µM*	?	?
O=C(c1cnc(N2CCN(c3ncccn3)CC2)c2ccccc12)N1CCN(c2ccccn2)CC1	11µM*	?	?	28µM*	?
CCOc1ccc(NC(=O)c2cc3ccccc3cc2OC)cc1	?	163	10µM*	69%	?
CC(=O)Nc1ccc(-c2ccnc3c2CC(C(=O)NCCc2ccccc2)O3)cc1 (stereo not drawn)	·	10	·	12%	·
CCCC12CN3CC(C)(CN(C1)C3c1ccc(CC)cc1)C2=O (stereo not drawn)	0%[46.1 µM]	20	·	-2%	16%[46.1 µM]
COc1ccc(NC(=O)CN2C(=O)C(c3ccccc3)=NC23CCC(C)CC3)cc1Cl (stereo not drawn)	-22%[46.1 µM]	2	·	-19%	20µM*
CCCCC(=NCCc1c(C)[nH]c2ccc(OC)cc12)C1=C(O)CC(c2ccccc2)CC1=O (stereo not drawn)	?	-27	?	?	7.9µM*
CC1(C(=O)NS(=O)(=O)c2ccc(Cl)s2)CCN1C(=O)c1ccc(C2CCCCC2)cc1 (stereo not drawn)	·	38	·	-13%	·
CC(C)c1c(C(=O)N(C)Cc2cccc3ncccc23)cnn1-c1nccc(-c2ccccc2F)n1	·	·	·	13µM*	·
CCC(=O)n1nc(NCc2ccc(OC)c(OC)c2)nc1NCc1ccc(OC)c(OC)c1	-2%	-27	?	18µM*	-7%
COc1ccccc1NC(=O)c1ccccc1-c1nc(-c2ccccc2OC)no1	?	64	-24%	4%	12µM*
N#Cc1ccc(CN2CCN(C(=O)c3ccc(S(=O)(=O)N4CCCCCC4)cc3)CC2)cc1	·	-78*	7.9µM*	14µM*	·
COc1ccc(NC(=O)c2cn(-c3ccccc3)nc2-c2ccc(C)cc2)cc1	-26%[46.1 µM]	27	·	-3%	·
N/C(=N\OC(=O)c1ccc(Cl)cc1Cl)c1ccccc1	8.2µM*	30	?	-71%	?
O=C(Nc1ccc(C(=O)OCc2cc(=O)n3c4c(sc3n2)CCCC4)cc1)c1ccc(Cl)cc1	?	?	·	-5%	·
CC(C)NC(=O)c1cn(C2CCCN(C(=O)c3cc4ccccc4oc3=O)C2)nn1 (stereo not drawn)	·	·	·	-11%	·
Cc1ccc(-n2nc(C(=O)Nc3ccc(Cl)cn3)c3c4ccccc4n(C)c3c2=O)cc1	-4%[46.1 µM]	-24	·	17%	-11%[46.1 µM]
Cc1ccc(OCCNC(=O)c2ccccc2SCC(=O)N2CCCC2)cc1	-4%	-24	20%	6%	6%
O=C(NCc1ccc2c(c1)OCO2)c1cc(-c2ccccc2)c(N2CCOCC2)s1	·	·	14µM*	-25%	·
Cc1ccc(OCC(=O)Nc2cccc(C(=O)OCc3cc(=O)n4c(C)csc4n3)c2)cc1	?	-2	·	-19%	·
Clc1ccc2c(c1)-c1ccccc1C1=NCCN12	·	-96*	·	?	·
SMILES	LASV entry inh	HCMV inh	HCV inhibitor	FMDV inh	MARV entry inh
Cc1ccc(NC(=O)c2nc[nH]c2C(=O)N2CCN(C(=O)OC(C)(C)C)CC2)cc1	·	-26	5%	-7%	·
Cn1c(/C(C#N)=C/c2ccccc2Br)nc2ccccc21	?	-28	·	-16%	·
CC1=C(\C=C/C(C)=C/C=C\C(C)=C\C(=O)O)C(C)(C)CCC1	·	·	·	?	18%
Cc1c(C(=O)NCCc2ccccc2)oc2ccc(S(=O)(=O)N3CCC4(CC3)OCCO4)cc12	23µM*	-15	11µM*	?	?
CCCC(=O)Nc1ccc(-c2nc3cc(C)ccc3o2)cc1	?	140	11µM*	29%	-29%[46.1 µM]
CCOC(=O)c1nn(-c2ccc(Br)cc2)cc1C(=O)c1cccc2ccccc12	?	-26	-27%	43%	5.8µM*
CCOc1ccc(CCNC(=O)c2cc3c(s2)-c2c(C)cccc2OC3)cc1	·	-2	·	-5%	11%[46.1 µM]
Cc1nc2cc(C)c(C)cc2s1	·	11	0%	10%	-2%[46.1 µM]
O=C(NCCCN1CCCCC1)c1ccc2c(c1)NC(=O)c1ccccc1S2	·	-35	10µM*	-9%	·
CCCCN(CC)Cc1ccc(CNC(=O)Nc2ccc(F)cc2)o1	6%	5	11µM*	-25%	2%
CCN(CC)S(=O)(=O)c1ccc(NC(=O)CSc2nnc(-c3cccc(OC)c3)n2C)cc1	-7%	-23	-20%	?	?
COC(=O)C1(Cc2cc(-c3ccc([N+](=O)[O-])cc3)no2)CCN(C(=O)OC(C)(C)C)CC1	·	-20	?	0%	·
Cc1ccc(CN(Cc2ccc(C)o2)C(=S)NCC(=O)O)cc1	7%	?	2%	-10%	-4%
Cn1nnnc1Sc1ncnc2scc(-c3cccc4c3sc3ccccc34)c12	·	-92*	·	28µM*	·
CSc1ccc(CN2CCN(C(=O)Cc3ccccc3)CC2)cc1	·	-4	-3%	?	·
C[C@@H]1CC=C[C@H]2[C@H]1C(=O)N(Cc1ccccc1)[C@H]2c1ccc2ccccc2c1Br	·	?	?	18µM*	·
COc1cc(C(=O)Nc2ccc3nc4n(c(=O)c3c2)CCCCC4)cc(OC)c1OC	-12%[46.1 µM]	9	11µM*	10µM*!	-15%[46.1 µM]
CCOC(=O)c1[nH]c(C)c(C(=O)O)c1C	·	·	·	·	9%
CC1(C)Oc2ccc3ccc(=O)oc3c2/C(=C/Nc2ccccc2)C1=O	-27%	?	10µM*	?	-18%
Cc1c(C(=O)NC2CCN(Cc3ccccc3)C2)oc2c(Cl)cccc12 (stereo not drawn)	10µM*	-30	-20%	-29%	?
CC(/C=N/Nc1nc2ccccc2[nH]1)=C\c1ccccc1	?	-26	?	3%	7.3µM*
COc1ccccc1CCn1cnc(-c2ccc(F)cc2F)c1CC(C)C	·	-84*	·	·	·
Cc1csc2nc(COC(=O)c3cccc(NC(=O)COc4ccccc4Cl)c3)cc(=O)n12	-28%[46.1 µM]	-61*	·	-24%	·
C/C(CC(=O)Nc1cccc(Cl)c1Cl)=N\NC(=O)c1ccccc1N	0%	94	-15%	10%	?
COc1ccccc1NS(=O)(=O)c1cccc(NC(=O)Nc2cccc(Cl)c2)c1	13µM*	-95*	?	?	?
COc1ccc(CNC(=O)CN2C(=O)CSc3ccc(S(=O)(=O)N4CCCCC4)cc32)cc1	-17%[46.1 µM]	-26	?	-14%	13%[46.1 µM]
